Measurements as given in PubChem BioAssay (Tox21).
Unmarked numbers belong to inactive results. Records with an inconclusive call do not appear. A call without a number means that no potency is given here. Active and inactive are the calls of the source. Calls follow the shape of the full dose curve.

Columns and labels:
[1] = target: Acetylcholinesterase (Homo sapiens) (UniProt P22303); assay: Acetylcholinesterase (AChE) small molecule antagonists: colormetric cell-based qHTS assay (AID 1347395); also: nearly all actives have a fitted effect of over 30% in size
Sequence of Acetylcholinesterase (Homo sapiens) (P22303 whole entry, looked up): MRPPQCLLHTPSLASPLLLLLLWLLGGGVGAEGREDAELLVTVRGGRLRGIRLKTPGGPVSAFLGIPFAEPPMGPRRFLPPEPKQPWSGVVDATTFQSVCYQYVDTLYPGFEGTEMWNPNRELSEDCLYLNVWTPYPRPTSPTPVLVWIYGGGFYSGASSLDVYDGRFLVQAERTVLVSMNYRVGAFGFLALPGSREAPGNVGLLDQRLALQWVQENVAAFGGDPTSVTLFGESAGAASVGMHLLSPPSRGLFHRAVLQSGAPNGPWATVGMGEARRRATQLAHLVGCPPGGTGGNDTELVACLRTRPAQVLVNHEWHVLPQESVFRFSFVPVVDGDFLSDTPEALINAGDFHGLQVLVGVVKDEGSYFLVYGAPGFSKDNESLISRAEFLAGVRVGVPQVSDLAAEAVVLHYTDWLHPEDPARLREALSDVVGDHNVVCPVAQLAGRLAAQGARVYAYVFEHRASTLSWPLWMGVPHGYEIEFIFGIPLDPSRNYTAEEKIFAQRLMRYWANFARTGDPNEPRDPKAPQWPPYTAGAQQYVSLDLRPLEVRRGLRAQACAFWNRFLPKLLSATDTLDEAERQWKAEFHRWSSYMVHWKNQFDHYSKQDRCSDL
Procedure, shortened: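 AChE inhibition read colorimetrically via DTNB–thiocholine in SH-SY5Y cells. Compound 30 min, substrate 90 min, both 37 C.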

[2] = target: Acetylcholinesterase (Homo sapiens) (UniProt P22303); assay: Acetylcholinesterase (AChE) small molecule antagonists: enzyme-based qHTS assay (AID 1347397); conditions: Potency: AChE enzyme activity inhibition; outcome: AChE enzyme activity inhibition; also: nearly all actives have a fitted effect of over 55% in size
Procedure, shortened: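 Recombinant human AChE (50 mU/mL) preincubated with compound 30 min at room temperature; acetylthiocholine plus DTNB then added, and thiocholine formation read colorimetrically after 10 min at room temperature. DMSO served as vehicle control.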

[3] = target: Acetylcholinesterase (Homo sapiens) (UniProt P22303); assay: Acetylcholinesterase (AChE) small molecule antagonists: fluorescence cell-based qHTS assay (AID 1347398); conditions: Potency: AChE activity; outcome: AChE activity; also: nearly all actives have a fitted effect of over 50% in size
Procedure, shortened: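 SH-SY5Y cells (2000/well), attached overnight, incubated with compound 30 min at 37 C. Acetylthiocholine plus Thiolite Green then added for 40 min at room temperature. Thiocholine fluorescence (Ex/Em 490/520 nm) reports cellular AChE activity.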

[4] = target: Acetylcholinesterase (Homo sapiens) (UniProt P22303); assay: Acetylcholinesterase (AChE) small molecule antagonists: enzyme-based qHTS assay with human liver microsomes (AID 1347399); conditions: Potency: qHTS inhibition; outcome: qHTS inhibition; also: nearly all actives have a fitted effect of over 60% in size
Procedure, shortened: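 Recombinant human AChE (50 mU/mL in the enzyme mix) and human liver microsomes (0.25 mg/mL final) were preincubated with compound and NADPH (0.25 mg/mL final) for 30 min at 37 C. Acetylthiocholine/DTNB was then added; thiocholine was read colorimetrically after 10 min at room temperature.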
Potency is read from the fitted curve at half-maximal effect.

Row | Compound | Potency [1] | Potency [2] | Potency [3] | Potency [4] | activity, negative = inhibition [1] | activity change, negative = inhibition [2] | activity change, negative = inhibition [3] | activity change, negative = inhibition [4]
1 | Fc1ccc(C(c2ccc(F)cc2)N2CCN(C/C=C/c3ccccc3)CC2)cc1 | inactive | inactive | inactive | inactive | – | – | – | –
2 | C=C(C)C(=O)OCCC(F)(F)C(F)(F)C(F)(F)C(F)(F)C(F)(F)C(F)(F)F | inactive | inactive | inactive | inactive | – | – | – | –
3 | Nc1cc(C(=O)O)ccc1Cl | inactive | inactive | inactive | inactive | – | – | – | –
4 | COc1cc(Cl)ccc1Oc1ccc(Cl)cc1Cl | inactive | inactive | inactive | inactive | – | – | – | –
5 | Nc1ccn([C@@H]2O[C@H](CO)[C@@H](O)C2(F)F)c(=O)n1 | inactive | inactive | inactive | inactive | – | – | – | –
6 | CC(CSC(=O)c1ccccc1)C(=O)N1C[C@@H](Sc2ccccc2)C[C@H]1C(=O)O (stereo partly drawn) | – | – | – | – | 0.861% [at 23.6 µM] | -0.415% [at 23.6 µM] | 13.2% [at 23.8 µM] | 2.18% [at 23.6 µM]
7 | C=CC(C)(CCC=C(C)C)OC(=O)CC (stereo not drawn) | inactive | inactive | inactive | inactive | – | – | – | –
8 | CCCCC1=NC2(CCCC2)C(=O)N1Cc1ccc(-c2ccccc2-c2nn[nH]n2)cc1 | inactive | inactive | inactive | inactive | – | – | – | –
9 | CC1=CC[C@@]23C[C@@H]1C(C)(C)[C@@H]2CC[C@H]3C | inactive | inactive | inactive | inactive | – | – | – | –
10 | O=P(O)(O)C(O)(Cc1cccnc1)P(=O)(O)O | inactive | inactive | inactive | inactive | – | – | – | –
11 | NS(=O)(=O)c1ccccc1Cl | inactive | inactive | inactive | inactive | – | – | – | –
12 | CC(C)(C)c1ccccc1 | inactive | inactive | inactive | inactive | – | – | – | –
13 | COc1cccc(Br)c1 | inactive | inactive | inactive | inactive | – | – | – | –
14 | NC(=O)c1ncn([C@@H]2O[C@H](CO)[C@@H](O)[C@H]2O)c1N | inactive | inactive | inactive | inactive | – | – | – | –
15 | CCC(CO)(CO)COCC(CC)(CO)CO | inactive | inactive | inactive | inactive | – | – | – | –
16 | Cc1ccc2ccc3cccc4ccc1c2c34 | inactive | inactive | inactive | inactive | – | – | – | –
17 | CCCCCCOc1ccccc1C(N)=O | inactive | inactive | inactive | inactive | – | – | – | –
18 | CCOc1ccc(NC(=O)OC(C)C)cc1OCC | inactive | inactive | inactive | inactive | – | – | – | –
19 | c1cc2c3c(c1)ccc1cccc(c13)C2 | inactive | inactive | inactive | inactive | – | – | – | –

Row | Compound | Potency [1] | Potency [2] | Potency [3] | Potency [4] | activity, negative = inhibition [1] | activity change, negative = inhibition [2] | activity change, negative = inhibition [3] | activity change, negative = inhibition [4]
20 | C=COCC1CCC(COC=C)CC1 (stereo not drawn) | inactive | inactive | inactive | inactive | – | – | – | –
21 | CCCCCC(C)OC(=O)COc1ccc(Cl)c2cccnc12 (stereo not drawn) | inactive | inactive | inactive | inactive | – | – | – | –
22 | CCCCCCNC(=O)n1cc(F)c(=O)[nH]c1=O | inactive | inactive | inactive | inactive | – | – | – | –
23 | CC(C)=CCC[C@H](C)CCO | inactive | inactive | inactive | inactive | – | – | – | –
24 | CCCCCCCCCCCC(C)=O | inactive | inactive | inactive | inactive | – | – | – | –
25 | CC(CC1c2ccccc2CCc2ccccc21)CN(C)C (stereo not drawn) | inactive | inactive | inactive | inactive | – | – | – | –
26 | S=C(SSSSSSC(=S)N1CCCCC1)N1CCCCC1 | – | – | – | – | -0.568% [at 23.6 µM] | 0.13% [at 23.6 µM] | -3% [at 23.8 µM] | -2.6% [at 23.6 µM]
27 | CN1CCCC1 | inactive | inactive | inactive | inactive | – | – | – | –
28 | CC(C)=CCNc1ncnc2c1ncn2[C@@H]1O[C@H](CO)[C@@H](O)[C@H]1O | inactive | inactive | inactive | inactive | – | – | – | –
29 | CCC(C)(C)C(=O)O | inactive | inactive | inactive | inactive | – | – | – | –
30 | CCOC(=O)CC | inactive | inactive | inactive | inactive | – | – | – | –
31 | Cc1nc(-c2ccccn2)ncc1C(=O)Nn1cc(C)c2cc(F)ccc21 | inactive | inactive | inactive | inactive | – | – | – | –
32 | CC1(C)CC(O)CC(C)(C)N1[O] | inactive | inactive | inactive | inactive | – | – | – | –
33 | S=P(N1CC1)(N1CC1)N1CC1 | 66.7 µM (active) | 59.4 µM (active) | 33.4 µM (active) | 74.8 µM (active) | – | – | – | –
34 | O=C(N[C@H](CO)[C@H](O)c1ccc([N+](=O)[O-])cc1)C(Cl)Cl | inactive | inactive | inactive | inactive | – | – | – | –
35 | O=C(NN1CCCC1)NS(=O)(=O)c1ccc(Cl)cc1 | inactive | inactive | inactive | inactive | – | – | – | –
36 | Cn1cnc2ncnc(N)c21 | inactive | inactive | inactive | inactive | – | – | – | –
37 | OCCc1ccncc1 | inactive | inactive | inactive | inactive | – | – | – | –
